According to PubChem BioAssay AID1159580 (chemical genetic matrix, 2015):
Several values for one entry are separate records, joined by “and”; a condition that tells them apart may be missing. Equal values may be shown once. About 2,000 (36%) of roughly 5,500 compounds were called active. Inconclusive results (about 18%) are left out. Cut-off read from the data, not from the text of the source: active = normalized growth mostly below about 0.91 (no sharp cut-off); inconclusive = no clear call, values can overlap the other calls; inactive = mostly above about 0.92. The list shows a part of the results.

Experiment: chemical genetic growth profiling, strain panel (AID 1159580);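 note: tested at 20 µM; growth read once vehicle control cultures reached saturation at 30 °C; 1 = growth at the plate median or of vehicle wells; lower values mean less growth of the strain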
Conditions: S. cerevisiae deletion strains, growth OD

Measured: normalized growth

COc1cc2c(cc1OC)Cc1cc(OC)c(OC)cc1Cc1cc(OC)c(OC)cc1C2
inactive: locus YAL021C, strain ccr4, stronger effect = lower value 1.03 | locus YAL026C, strain drs2, stronger effect = lower value 1.04 | locus YAL030W, strain snc1, stronger effect = lower value 1.03 | locus YBL061C, strain skt5, stronger effect = lower value 1.03 | locus YBR009C, strain hhf1, stronger effect = lower value 1.03 | locus YBR021W, strain FUR4, stronger effect = lower value 1.02 | locus YBR023C, strain chs3, stronger effect = lower value 1.03 | locus YBR171W, strain sec66, stronger effect = lower value 1.05 | locus YBR229C, strain ROT2, stronger effect = lower value 1.02 | locus YBR231C, strain swc5, stronger effect = lower value 1.04 | locus YBR279W, strain paf1, stronger effect = lower value 1.02 | locus YCL011C, strain gbp2, stronger effect = lower value 1.04 | locus YCL016C, strain dcc1, stronger effect = lower value 1.03 | locus YCL029C, strain bik1, stronger effect = lower value 1.02 | locus YCL061C, strain MRC1, stronger effect = lower value 1.02 | locus YCL069W, strain vba3, stronger effect = lower value 1.02 | locus YCR088W, strain abp1, stronger effect = lower value 1.02 | locus YDL005C, strain med2, stronger effect = lower value 1.03 | locus YDL035C, strain GPR1, stronger effect = lower value 1.01 | locus YDL040C, strain nat1, stronger effect = lower value 1.05 | locus YDL074C, strain BRE1, stronger effect = lower value 1.03 | locus YDL101C, strain DUN1, stronger effect = lower value 1.02 | locus YDL134C, strain PPH21, stronger effect = lower value 1.02 | locus YDL185W, strain tfp1, stronger effect = lower value 1.02 | locus YDL192W, strain arf1, stronger effect = lower value 1.05 | locus YDR001C, strain nth1, stronger effect = lower value 1.02 | locus YDR069C, strain doa4, stronger effect = lower value 1.04 | locus YDR101C, strain arx1, stronger effect = lower value 1.07 | locus YDR137W, strain rgp1, stronger effect = lower value 1.08 | locus YDR150W, strain NUM1, stronger effect = lower value 0.978 | locus YDR159W, strain sac3, stronger effect = lower value 1.05 | locus YDR162C, strain NBP2, stronger effect = lower value 1.03 | locus YDR195W, strain ref2 1.01 | locus YDR297W, strain sur2, stronger effect = lower value 1.03 | locus YDR318W, strain mcm21, stronger effect = lower value 1.02 | locus YDR334W, strain swr1, stronger effect = lower value 1.02 | locus YDR335W, strain msn5, stronger effect = lower value 1.03 | locus YDR388W, stronger effect = lower value 1.03 | locus YDR392W, strain spt3, stronger effect = lower value 0.993 | locus YDR502C, strain sam2, stronger effect = lower value 1.03 | locus YEL003W, strain gim4, stronger effect = lower value 1.04 | locus YEL037C, strain rad23, stronger effect = lower value 1.02 | locus YEL061C, strain CIN8 (second series), stronger effect = lower value 1.03 | locus YEL061C, strain CIN8, stronger effect = lower value 1.01 | locus YER015W, strain faa2, stronger effect = lower value 1.03 | locus YER016W, strain bim1, stronger effect = lower value 1.02 | locus YER110C, stronger effect = lower value 1.03 | locus YER111C, strain swi4, stronger effect = lower value 1.03 | locus YER155C, strain BEM2 (second series), stronger effect = lower value 1.03 | locus YER155C, strain BEM2, stronger effect = lower value 1.01 | locus YER167W, strain BCK2, stronger effect = lower value 1.01 | locus YFR010W, strain ubp6, stronger effect = lower value 1.05 | locus YGL078C, strain dbp3, stronger effect = lower value 1.03 | locus YGL086W, strain mad1, stronger effect = lower value 0.979 | locus YGL167C, strain pmr1, stronger effect = lower value 1.04 | locus YGL173C, strain kem1, stronger effect = lower value 1.04 | locus YGL227W, strain vid30, stronger effect = lower value 1.04 | locus YGL240W, strain doc1, stronger effect = lower value 1.03 | locus YGL248W, strain PDE1, stronger effect = lower value 1.02 | locus YGL253W, strain hxk2, stronger effect = lower value 1.02 | locus YGR078C, strain PAC10, stronger effect = lower value 1.02 | locus YGR135W, strain pre9, stronger effect = lower value 1.06 | locus YGR252W, strain gcn5, stronger effect = lower value 1.05 | locus YHR013C, strain ard1, stronger effect = lower value 1.05 | locus YHR027C, strain rpn1, stronger effect = lower value 1.04 | locus YHR030C, strain SLT2, stronger effect = lower value 1.01 and 1.02 | locus YHR079C, strain IRE1 (second series), stronger effect = lower value 1.02 | locus YHR079C, strain IRE1, stronger effect = lower value 1.06 | locus YHR094C, strain hxt1, stronger effect = lower value 1.03 | locus YHR129C, strain ARP1, stronger effect = lower value 1.01 | locus YHR142W, strain chs7, stronger effect = lower value 1.03 | locus YHR200W, strain rpn10, stronger effect = lower value 1.03 | locus YIL066C, strain RNR3, stronger effect = lower value 1.01 | locus YIL073C, strain SPO22, stronger effect = lower value 1.04 | locus YIL125W, strain kgd1, stronger effect = lower value 1.04 | locus YIR030C, strain dcg1, stronger effect = lower value 1.02 | locus YJL092W, strain hpr5, stronger effect = lower value 1.03 | locus YJL095W, strain BCK1 (second series), stronger effect = lower value 1.02 | locus YJL095W, strain BCK1, stronger effect = lower value 1.02 and 1.03 | locus YJL115W, strain asf1, stronger effect = lower value 1.04 | locus YJL129C, strain trk1, stronger effect = lower value 1.05 | locus YJL134W, strain LCB3, stronger effect = lower value 0.998 | locus YJL154C, strain vps35, stronger effect = lower value 1.01 | locus YJL164C, strain tpk1, stronger effect = lower value 1 | locus YJL166W, strain qcr8, stronger effect = lower value 1.03 | locus YJL168C, strain set2, stronger effect = lower value 1.03 | locus YJL187C, strain SWE1 (second series), stronger effect = lower value 1.03 | locus YJL187C, strain SWE1, stronger effect = lower value 1.03 | locus YJR043C, strain POL32, stronger effect = lower value 1
